# Compounds with a hit are over-represented: about 7.9% of the library has one in this group of screens.
# MARV entry inh: qHTS for inhibitors of binding or entry into cells for Marburg Virus; Marburg virus pseudotyped entry inhibition, cell reporter; Potency, µM (top dose mostly 37.8 µM), for the others: at the top dose activity change, negative = inhibition, most hits filed as inhibitors; actives 1.8% (n = 300,000); AID 540276, 2011; calls by dose curve; tested in HEK293 cells; note: potency is the fitted concentration of half-maximal effect
# HCV inh: qHTS Assay for Inhibitors of Hepatitis C Virus (HCV) | Huh7.5.1 HCVcc-Cre infection, luciferase reporter, 44 h | Potency, µM (highest dose often 41.8 µM), for the others: at the highest dose activity change, negative = inhibition, hits mostly inhibitors | actives 3.4% (n = 340,000); active = well fitted inhibition curve with a large enough effect; inconclusive = small, poorly fitted or top-dose-only effect, or another doubt; inactive = no such curve, though single readings can be large or run the other way; note: potency is the fitted concentration of half-maximal effect
#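 Compounds are dispensed onto cells plated 4 h earlier at 1,000 per well, with HCVcc-Cre virus (about 0.5 moi) added next. Following 44 h of culture, luminescent signal is measured for 15 sec after 15 min with substrate at room temperature.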
# HCMV inh: qHTS Assay for inhibitors of the human cytomegalovirus (HCMV) | HFF cells, HCMV-luciferase reporter, 72 h; hits give low values | activity change, negative = inhibition, % at 57.5 µM | actives 4.5% (n = 410,000); in the data active = activity change below about -60%; inconclusive = no clear call, values can overlap the other calls; inactive = above about -39%
#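 Luciferase read-out from HCMV-luciferase-infected HFFs (MOI 1 PFU/cell) 72 h post infection at 37C; compounds added after 16 h cell attachment; activity normalized between buffer-only basal and Salinomycin (10uM) inhibitor controls.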
# FMDV antiviral: High Throughput Screening for Foot and Mouth Disease Virus Antivirals. FMDV antiviral cell-based qHTS. Potency, µM (series often up to 57.9 µM), without a hit: top-dose activity change, negative = inhibition, hits mostly inhibitors. actives 1.2% (n = 410,000). AID 1159524, 2015; calls by dose curve; tested in HEK293T cells; note: read-out not given here; potency is the fitted concentration of half-maximal effect; nearly all actives have a fitted effect of over 45% in size
# LASV entry inh: qHTS for Inhibitors of binding or entry into cells for Lassa Virus; Lassa virus pseudotype entry inhibition, cell reporter; Potency, µM (doses to about 37.9 µM), without a hit: at the highest dose activity change, negative = inhibition, usual class: inhibitors; actives 1.2% (n = 300,000); AID 540256, 2011; calls by dose curve; tested in HEK293 cells; note: potency is the fitted concentration of half-maximal effect; nearly all actives have a fitted effect of over 50% in size
# An asterisk follows results filed as active; u = inconclusive; x = not tested or not shown; ! = repeats disagree; [ ] = another dose, or the depositor's remark. % is set by controls: 0 for no effect and ±100 for the full control effect.
SMILES,MARV entry inh,HCV inh,HCMV inh,FMDV antiviral,LASV entry inh
COc1ccc2nc(C)cc(Nc3ccc(C)cc3)c2c1,u,u,-22.6,-16.2%,u
Cc1oc2ccc(O)c(CN(C)Cc3ccccc3)c2c1C(=O)Nc1cccc(C(F)(F)F)c1,u,x,-78.8*,u,u
CCCc1nnc(NC(=O)c2ccc(S(=O)(=O)N(C)c3ccccc3OC)cc2)s1,-0.2%,4.0%,0.0,u,-6.2%
Cc1ccc2c(c1)sc[n+]2Cc1ccccc1,u,10µM*,29.2,36.1%,14.2%
Cc1nc2nc(SCC(=O)NCCCN3CCCC(C)C3)nn2c(C)c1Cc1ccccc1Cl (stereo not drawn),x,11.2µM*,0.0,-22.8%,x
COc1ccc(N2Cc3ccccc3C2=NC(=O)c2cncc(Br)c2)cc1,-5.5%,2.5%,-81.4*,44.5%,25.4%
Cc1ccc(C2c3[nH]c4ccccc4c3CCN2C(=O)c2ccccc2Br)cc1 (stereo not drawn),x,x,-77.7*,-16.9%,u
COC(=O)c1cn([C@H]2C[C@@H](C(=O)N3CCCCCC3)N(Cc3ccsc3)C2)nn1,x,x,x,5.4%,x
COc1ccc(/C=N/NC(=O)c2ccc(O)cc2)cc1CN1CCCc2ccccc21,-24.6%,u,61.3,39.8µM*,u
Cc1ccc(-c2nn(CC(=O)NC3CCCCC3)c3c2cnc2ccccc23)cc1,x,x,-4.0,18.8%,-13.1%[46.1 µM]
CCc1nc2cc(C(=O)N3CCC[C@H]3C(=O)OC)cc(NC(=O)c3ccccc3OC)c2n1C,x,x,x,-1.1%,x
COc1ccc(N(C)C(=O)c2cn(C3CCCCC3)c(=O)c3c2c2ccccc2n3C)cc1,u,x,-37.8,0.0%,u
CCc1ccccc1N(C)C(=O)c1cc2c(=O)oc3ccccc3c2s1,7.9%[46.1 µM],x,-8.7,u,u
O=C(Nc1ccccc1N1CCOCC1)C1(c2ccc(Cl)cc2)CCC1,u,-29.4%,-66.0*,u,-21.8%[46.1 µM]
COc1ccc(Br)cc1C(=O)Nc1ccc(C(=O)NCC(C)C)cc1,x,u,u,-6.8%,x
COC(=O)C(c1ccc(OC)c(OC)c1)C1c2ccccc2C=C(C)N1C(=O)OC (stereo not drawn),10.7%[14.2 µM],x,x,x,u
CCSc1nnc(C(C)NC(=O)c2ccc(OC)cc2)n1C (stereo not drawn),x,x,x,-5.8%,x
Cc1ccc(-c2nn(CC(=O)NC3CCCC3)c3c2cnc2ccc(F)cc23)cc1C,x,x,80.4,32.8%,u
COc1ccc2nc(C)cc(Nc3ccc(N4CCN(C)CC4)cc3)c2c1,x,10µM*,-101.7*,-10.5%,x
COc1cc(NC(=O)c2ccc(Cl)cc2)c2ncccc2c1,x,u,34.2,-23.5%,x
Cc1cccc(C(=O)NCC(=O)N2CCN(c3ccccn3)CC2)c1,u,35.3%,-104.5*,11.0%,19.1%
Brc1ccc(-c2c[n+]3c(n2-c2ccccc2)SCC3)cc1,-4.9%[46.1 µM],-15.1%,-72.6*,u,u
CCn1c(C)cc(/C=C2/SC(=O)N(C(C)C(=O)OC)C2=O)c1C (stereo not drawn),u,u,-12.7,-11.8%,u
Cc1ccc(S(=O)(=O)n2cc(-c3ccccc3)c3ccccc32)cc1,x,u,-70.9*,14.0%,x
CN(c1ccccc1)S(=O)(=O)c1cccc(NC(=O)CSc2nncs2)c1,u,u,-30.2,10µM*,10.3µM*
SMILES,MARV entry inh,HCV inh,HCMV inh,FMDV antiviral,LASV entry inh
COC(=O)c1[nH]c2ccc(C)cc2c1NC(=O)CCN1CCN(C2CCCCC2)CC1,-1.1%,u,x,x,x
CCCCc1c(-c2cccc(Cl)c2)ncn1CCc1ccccc1OC,x,x,-80.2*,22.4µM*,x
COc1ccc(S[C@]2(c3nc(C)no3)CC(=O)N(C(=O)c3ccccc3)[C@@H]2c2ccc(OC)cc2)cc1,x,x,-8.6,x,x
COc1ccc(-c2noc(CSc3nnc(-c4ccncc4)n3-c3cccc(C)c3)n2)cc1OC,22.0%[46.1 µM],x,-14.5,0.0%,-7.9%[46.1 µM]
Cc1cc(-c2ccccc2)n(-c2cc(N/N=C/c3ccccc3O)ncn2)n1,8.91µM*,u,-96.2*,u,4.47µM*
N#Cc1cc2c(nc1SCC(=O)Nc1cc(Cl)ccc1Cl)C1CCN2CC1,-23.3%,u,-87.7*,u,u
COc1ccc(C(=O)Nn2c(SCC(=O)NC3CCCC3)nc3ccccc3c2=O)cc1,u,5.7%,-21.7,17.8µM*,u
c1ccc(CN2CCN(c3ncnc4c3cnn4-c3ccccc3)CC2)cc1,x,x,25.2,u,u
CCC(=O)NC(c1ccc(Cl)cc1Cl)c1ccc2cccnc2c1O (stereo not drawn),11.2µM*,2.51µM*,-102.5*,-6.3%,u
CCOC(=O)N1CCc2cc(OC)c(OC)c3c2c1cc1cc(OC)c(OC)cc13,7.94µM*,u,-11.5,u,u
CC(C)c1ccc(C(CC(=O)c2ccc(Cl)cc2)C(=O)O)cc1 (stereo not drawn),u,18.9%,44.5,1.0%,11.0%
COc1cc(NC(=O)c2cc3cc4ccc(C)cc4nc3o2)cc(OC)c1OC,u,x,-40.0,3.16µM*,u
Clc1ccc(OCCCN2CCCC2)cc1Cl,u,u,9.8,-5.1%,u
CC(=O)COc1cccc2ccc(/C=C/c3ccc(Br)s3)nc12,x,11.2µM*,36.5,-3.0%,x
COc1ccc(-c2noc(CSc3nc(N)cc(=O)[nH]3)n2)cc1OC,x,x,71.0,u,-17.5%[46.1 µM]
COc1ccc(/C=C/c2ccc3cccc(O)c3n2)cc1Br,x,u,104.3,51.4%,x
O=C(Cn1nnc(-c2ccccc2Cl)n1)Nc1cccc(S(=O)(=O)N2CCCC2)c1,u,u,-24.8,-1.3%,u
Cc1cc(OCc2cc(C(=O)N(C)CCOc3ccccc3)no2)cc(C)c1Cl,x,u,-3.4,-13.1%,x
Cn1c2ccccc2c2cc(/C=N/NC(=O)c3ccc(N)cc3)ccc21,u,11.2µM*,0.6,-20.0%,u
CN(C1=C(NC(=O)c2ccccc2)C(=O)c2ccccc2C1=O)C1CCS(=O)(=O)C1 (stereo not drawn),u,u,-98.5*,10µM*,u
Cc1nc2cccnc2n1-c1cccc(C(=O)N2CCN(c3ccc(Cl)cc3)CC2)c1,x,x,u,12.6µM*,u
CCCCC(Sc1nc2cc3c(cc2c(=O)n1CCCC(=O)NCc1ccc2c(c1)OCO2)OCO3)C(=O)OCC (stereo not drawn),x,x,-39.1,-12.0%,u
CC(C)[C@@H](OCc1ccccc1)[C@H](C)CON=C1[C@H]2CCn3c(=O)n(-c4ccccc4)c(=O)n3[C@@H]2[C@H](O)[C@@H]2O[C@H]12,24.7%[14.2 µM],x,x,x,x
